Experimental data taken from PubChem BioAssay (NCI).
About 83,000 compounds went through this panel and 20% of them were active in at least one assay; those are over-represented in the sample as a whole.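 Activity criterion: percent growth below 10, measured after cells in 96-well plates were exposed to a single compound concentration for 48 hours.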 A number with no mark means an inactive call. Activity calls are given as the source filed them.

The compounds below were run on SNB-19 CNS (assay: NCI-60 one-dose screen, 48 h (100 = growth as untreated, 0 = no growth, -100 = all killed)). Settings: 10 µM unless noted.

**Q.** With `CC1Cc2c(N(C)C)ncnc2N(C)c2ccc(Cl)cc21` (configuration not stated) as the compound, how does the growth read?
**A.** 39.1%

**Q.** For `CCC(=O)Oc1cc(/C=C/C(=O)O[C@H]2C[C@H]3CN4CCc5c([nH]c6cc(OC)ccc56)[C@@H]4C[C@@H]3[C@@H](C(=O)OC)[C@@H]2OC)ccc1OC`, which growth is on record?
**A.** 87.2%

**Q.** Which growth does the source give for `CN(C)C/C=C/C(=O)Nc1cc2c(Nc3cccc(Cl)c3F)ncnc2cc1OCCOC(F)F` here?
**A.** 57.1%

**Q.** How did the growth turn out when `O=C1Nc2cc(Cl)ccc2Oc2cc(Oc3ccccc3)ccc21` was run?
**A.** 72.7%

**Q.** Which growth does the source give for `c1cncc(CNc2ccccc2-c2nnc(Nc3ccc4c(c3)OCCO4)o2)c1` here?
**A.** 38.1%

**Q.** For `COC1=CC(c2ccc[nH]2)=N/C1=C\c1[nH]c(C)c(C(=O)CCCCC(=O)Oc2ccc3c(c2)CCC2C3CC[C@]3(C)[C@@H](O)CC[C@@H]23)c1C` (some centres not stated), which growth is on record?
**A.** 75.6%

**Q.** Which growth does the source give for `COc1ccc(/C=c2\sc3n(c2=O)C2C(NN=3)N(C)C(=O)N2C)cc1` (configuration not stated) here?
**A.** 33.9%

**Q.** How did the growth turn out when `Cc1sc(N=Nc2ccc(N(C)C)cc2)[n+]([O-])c1C` was run?
**A.** 99.5%

**Q.** How did the growth turn out when `COc1cc(/C=C/C(=O)c2ccccc2O)ccc1OCCCOc1cc2c(cc1OC)C(=O)N1CCC[C@H]1C=N2` was run?
**A.** -1.67% (active)

These compounds were tested on U251 CNS in the same assay as above. Settings: 10 µM unless noted.

**Q.** With `COc1ccc2c(c1)NC(=O)CN2c1nc(NC2CC2)nc2ccccc12` as the compound, how does the growth read?
**A.** 11.8%

**Q.** How did the growth turn out when `Nc1c(C(=O)Nc2cccc(Cl)c2Cl)sc2nc3c(cc12)C(=O)CCC3` was run?
**A.** 120%

**Q.** With `CC(=O)Nc1ccc(S(=O)(=O)N2C(=O)CCC2C(=O)Nc2ccc(Br)cc2)cc1` (configuration not stated) as the compound, how does the growth read?
**A.** 22.2%

**Q.** With `Nc1nc(-c2cc3ccccc3o2)cc(=O)c(=O)[nH]1` as the compound, how does the growth read?
**A.** 91.9%

**Q.** How did the growth turn out when `Cc1nn(-c2ccc(Cl)cc2)c(=O)n1CCOc1ccccc1Cl` was run?
**A.** 101%

**Q.** For `Cc1cc(C(=O)CSc2nc3ccccc3c(=O)[nH]2)c(C)n1C`, which growth is on record?
**A.** 96.2%

**Q.** How did the growth turn out when `Cc1ccc(C2=NN(c3ccc(S(=O)(=O)NC(=O)NCc4ccccc4)cc3)C(c3ccc(N(C)C)cc3)C2)c(C)c1` (configuration not stated) was run?
**A.** 22.6%

**Q.** Which growth does the source give for `O=C(/C=C/CN1CCOCC1)Nc1cc2c(Nc3cccc(Cl)c3F)ncnc2cc1OCCOC(F)F` here?
**A.** 94.1%

**Q.** Which growth does the source give for `COc1ccc(/C(=N/O)c2cc(OC)c(OC)c(OC)c2)c(OC)c1N` here?
**A.** 27.5%

**Q.** How did the growth turn out when `O=[N+]([O-])c1ccc(S(=O)(=O)N2CCN(c3ccnc4cc(Cl)ccc34)CC2)c([N+](=O)[O-])c1` was run?
**A.** 93.9%

**Q.** With `Cc1cc(N/C=c2\sc3ncnn3c2=O)no1` as the compound, how does the growth read?
**A.** 105%

**Q.** For `O=C(Nc1ccc(F)c(Cl)c1)c1n[nH]c(=O)c2ccccc12`, which growth is on record?
**A.** 90.3%

**Q.** Which growth does the source give for `O=C(CCCn1c(=O)c2sc3ccccc3c2n2nnc(-c3ccccc3)c12)NCCc1cnc[nH]1` here?
**A.** -51.2% (active)

**Q.** With `CC1=C(C#N)C(C)(C)C(C#N)=C(C)N1` as the compound, how does the growth read?
**A.** 94.8%

**Q.** `COc1cc(CCn2nnc3c(Nc4ccc(N5CCOCC5)cc4)ncnc32)cc(OC)c1` was tested. Which growth did it give?
**A.** 95.6%

**Q.** `COc1ccc(-c2cn[nH]c2-c2cc(OC)c3c(c2)OCO3)cc1` was tested. Which growth did it give?
**A.** 9.27% (active)

**Q.** For `Cc1ccc(OCCn2c(C)nn(-c3ccc(Cl)cc3)c2=O)cc1`, which growth is on record?
**A.** 101%

**Q.** With `O=C(Nc1ccc(I)cc1)c1cc([N+](=O)[O-])ccc1O` as the compound, how does the growth read?
**A.** 31.1%

**Q.** With `O=C(NNC(=S)Nc1ccccc1)c1ccccn1` as the compound, how does the growth read?
**A.** 20.4%

**Q.** Which growth does the source give for `COc1ccc(-c2cn[nH]c2-c2cc(OC)c3c(c2)OCCO3)cc1` here?
**A.** 16.4%

**Q.** Which growth does the source give for `COc1cc(Cn2c(SCCC(=O)Nc3ccc(F)cc3)nc3ccccc3c2=O)cc(OC)c1OC` here?
**A.** 95.2%

**Q.** With `COc1cc(-c2cc(/C=C3\CCCCC3=O)[nH]n2)cc(OC)c1OC` as the compound, how does the growth read?
**A.** 92.2%

**Q.** `Cc1ccc(S(=O)(=O)NCCCNc2nccc(-c3c(-c4ccccc4)nc4sccn34)n2)cc1` was tested. Which growth did it give?
**A.** 63.1%

**Q.** For `O=C1C2=C(C(=O)c3c(O)ccc(O)c31)N(c1cccnc1)Cc1ccccc1O2`, which growth is on record?
**A.** 2.04% (active)

**Q.** Which growth does the source give for `COc1ccc(NC(=O)CSc2nc3ccc(Cl)cc3c(=O)n2-c2ccccc2C(F)(F)F)c(OC)c1OC` here?
**A.** 58%

**Q.** How did the growth turn out when `CC(C)C[C@H](NC(=O)[C@@H](Cc1ccccc1)n1ccc(Nc2ccccc2)cc1=O)B(O)O` was run?
**A.** 5.67% (active)

**Q.** With `Cc1cccc(NC(=O)c2sc3nc4c(cc3c2N)CCCC4)c1` as the compound, how does the growth read?
**A.** 34.4%

**Q.** `O=c1oc2c([nH]c3ccc4ccccc4c32)c2ccccc12` was tested. Which growth did it give?
**A.** 100%

**Q.** With `CC1CCc2c(sc(NC(=O)CSc3nnc4ccccn34)c2C(N)=O)C1` (configuration not stated) as the compound, how does the growth read?
**A.** 108%

**Q.** With `CC1Cc2c(N(C)C)ncnc2N(C)c2ccc(Cl)cc21` (configuration not stated) as the compound, how does the growth read?
**A.** 27.3%

**Q.** `CCC(=O)Oc1cc(/C=C/C(=O)O[C@H]2C[C@H]3CN4CCc5c([nH]c6cc(OC)ccc56)[C@@H]4C[C@@H]3[C@@H](C(=O)OC)[C@@H]2OC)ccc1OC` was tested. Which growth did it give?
**A.** 61.1%

**Q.** For `CN(C)C/C=C/C(=O)Nc1cc2c(Nc3cccc(Cl)c3F)ncnc2cc1OCCOC(F)F`, which growth is on record?
**A.** 50.3%

**Q.** Which growth does the source give for `O=C1Nc2cc(Cl)ccc2Oc2cc(Oc3ccccc3)ccc21` here?
**A.** 74.1%

**Q.** With `c1cncc(CNc2ccccc2-c2nnc(Nc3ccc4c(c3)OCCO4)o2)c1` as the compound, how does the growth read?
**A.** 30.8%

**Q.** Which growth does the source give for `COC1=CC(c2ccc[nH]2)=N/C1=C\c1[nH]c(C)c(C(=O)CCCCC(=O)Oc2ccc3c(c2)CCC2C3CC[C@]3(C)[C@@H](O)CC[C@@H]23)c1C` (some centres not stated) here?
**A.** 52.6%

**Q.** For `COc1ccc(/C=c2\sc3n(c2=O)C2C(NN=3)N(C)C(=O)N2C)cc1` (configuration not stated), which growth is on record?
**A.** 29.3%

**Q.** How did the growth turn out when `Cc1sc(N=Nc2ccc(N(C)C)cc2)[n+]([O-])c1C` was run?
**A.** 99%

**Q.** How did the growth turn out when `COc1cc(/C=C/C(=O)c2ccccc2O)ccc1OCCCOc1cc2c(cc1OC)C(=O)N1CCC[C@H]1C=N2` was run?
**A.** -74.7% (active)
